# Measured values taken from PubChem BioAssay AID1626 (SRMLSC, 2009).
# Out of some 220,000 compounds screened, about 2,000 (0.91%) were called active. About 2% were inconclusive and are not listed. These entries were drawn from the full list. Measured potencies and affinities stand elsewhere. Unmarked numbers belong to inactive results. No stated cut-off is given here; in the data, inconclusive means inhibition above about 80% without an active follow-up result; inactive means below that; test concentration not stated here.
# Assay: M. tuberculosis H37Rv growth inhibitors, H37Rv strain (AID 1626);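 further: bacteria incubated seven days before Alamar blue readout; 0% = bacteria only wells and 100% = bacteria with antibiotic wells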
# Conditions: hits give high values, concentration not given here
row,SMILES,inhibition [%]
1,COc1ccc(NC(=S)Nc2ccccc2F)c(OC)c1,-4.54
2,COC(=O)c1ccccc1NC(=O)C1CCCN(S(=O)(=O)c2ccc(OC)cc2)C1 (stereo unspecified),5.41
3,O=C(/C=C/c1ccccc1Cl)NCc1cccs1,2.96
4,O=C1CC(SCc2nc3ccccc3[nH]2)C(=O)N1c1ccc(F)c(Cl)c1 (stereo unspecified),-2.51
5,Cc1cccn2c(=O)c3cc(C(=O)NC(C)c4ccccc4)c(=N)n(CCCn4ccnc4)c3nc12 (stereo unspecified),48.6
6,C=CC(=O)NC1CC2CCC1(C)C2(C)C (stereo unspecified),6.5
7,CC1(C)C2CCC1(C)C(Nc1ccccc1)C2 (stereo unspecified),3.82
8,Cc1onc(-c2c(F)cccc2Cl)c1C(=O)N1CCN(c2ncccn2)CC1,3.2
9,COc1cc(CNn2c(C)n[nH]c2=S)cc(Br)c1OCc1ccc(F)cc1,6.01
10,CCOc1ccc(N=C(/C(C(=O)C(=O)N2CCOCC2)=C(/O)c2ccccc2)c2ccccc2)cc1,70.8
11,CCOc1ccc(OCc2ccc(C(=O)N3CCOCC3)cc2)cc1,-3.72
12,Nc1ccc(C(=O)c2cccs2)cn1,-5.69
13,O=C(c1ccccc1)c1cccs1,0.41
14,COc1ccc(-c2csc(NC(CO)c3nc4ccccc4n3CCCO)n2)cc1 (stereo unspecified),1.28
15,O=C(Nc1ccccn1)c1cc2ccccc2o1,9.27
16,Cc1ccc(-c2csc(NC(=O)c3ccc(C)o3)n2)cc1,10.4
17,Cc1cc(-c2csc(NC(=O)c3cc4ccccc4o3)n2)c(C)n1C,-8.86
18,Cc1ccc(C(=O)Nc2nc(-c3cccnc3)cs2)o1,7.51
19,CCCCn1nnnc1SCC(=O)N1CCOCC1,-13.6
20,Cc1[nH]nc2c1C(c1cccs1)C(C#N)=C(N)O2 (stereo unspecified),8.65
21,CC(O)[C@H]1CNC(=O)C(=O)N1CCC12CC3CC(CC(C3)C1)C2 (stereo partly specified),-0.53
22,COc1ccc(OC)c(S(=O)(=O)Nc2ccc3oc4c(c3c2)C(=O)CCC4)c1,-4.7
23,CC(=O)Oc1ccc2oc(C)c(C(=O)N3CCOCC3)c2c1,-12.9
24,COc1ccc(-n2c(O)c(C(C)=NCc3ccc4c(c3)OCO4)c(=O)[nH]c2=O)cc1,0.11
25,CC(C)N(C(=O)CC1ON(C)C(=O)N1c1ccc(Cl)cc1)C(C)C (stereo unspecified),-4.4
26,CCOC(=O)C1=C(c2ccccc2)N=c2s/c(=C\c3cc(OC)c(OC)c(OC)c3)c(=O)n2C1c1cccs1 (stereo unspecified),-2.92

row,SMILES,inhibition [%]
1,CCOC(=O)C1=C(C)N=c2s/c(=C/c3ccccc3)c(=O)n2C1c1ccc(OC)c(OC)c1 (stereo unspecified),1
2,S=C(NCCc1ccccc1)Nc1ccccc1N1CCOCC1,0.99
3,COc1ccc([N+](=O)[O-])cc1NC(=O)C(C)OC(=O)c1cccnc1Cl (stereo unspecified),-2.19
4,CC1=C(C(=O)Nc2ccccn2)C(c2ccc(Cl)cc2)NC(=S)N1 (stereo unspecified),-5.44
5,CCOC(=O)c1cnc(Nc2nc3ccccc3o2)nc1CSC(=S)N(CC)CC,-2.38
6,CCOC(=O)c1cnc(Nc2nc3ccccc3o2)nc1CSc1ncccn1,0.18
7,O=C1c2cc(O)cc(O)c2C(=O)c2c1cc(O)c([C@@H](CO)CCO)c2O,-0.07
8,Cc1cc(NC(=O)CCCC(=O)N(c2ccccc2)C(C(=O)NC2CCCCC2)c2cccs2)no1 (stereo unspecified),-3.8
9,Cc1ccc([N+](=O)[O-])cc1N(CC(=O)NC1CCCC1)S(C)(=O)=O,1.23
10,Cc1c(/C=N\NC(=O)C2COc3ccccc3O2)c2ccccc2n1C (stereo unspecified),10.6
11,C#CCNC(=O)C1=C[C@@H](C2CC2)[C@H](CCCO)[C@@H](OCC)O1,-9.56
12,O=C(Nc1nnc(-c2ccco2)o1)C1CCCCC1,3.01
13,CC(=O)Nc1nnc(-c2ccc(Cl)s2)o1,2.92
14,O=C(Nc1nnc(-c2ccncc2)o1)C1CCCCC1,0.18
15,CCC(=O)Nc1nnc(-c2ccc(Cl)s2)o1,13.6
16,Cc1cc(C(=O)COc2ccc(Cl)cc2Br)c(C)n1C,-4.24
17,CCN(CC)C(=O)C1CCCN(c2ccc([N+](=O)[O-])cc2/C=N/NC(=O)c2ccccc2)C1 (stereo unspecified),9.19
18,Cc1ccc(CNC(=O)CCc2nc(-c3cccs3)no2)cc1,6.02
19,CCN(CC)S(=O)(=O)c1ccc(NS(=O)(=O)CC23CCC(CC2=O)C3(C)C)cc1 (stereo unspecified),-3.32
20,C=CCNC(=O)c1ccc(-n2cccc2)cc1,8.71
21,N#Cc1ccc(NC(=O)N2CCC(c3nc4c(nnn4Cc4cccc(Cl)c4)c(=O)[nH]3)CC2)cc1,69
22,O=C(Nc1ccc(F)cc1)N1CCC(c2nc3c(nnn3Cc3cccc(Cl)c3)c(=O)[nH]2)CC1,64.2
23,N/C(=N\OC(=O)CCc1ccccc1)c1ccccc1Cl,14.4
24,COc1cc(CNC(C)(C)CO)cc(Br)c1OCc1ccc(Cl)cc1,9.24
25,COc1cc(CNC(C)(C)CO)cc(Br)c1OCc1ccc(Cl)cc1Cl,62.5
26,COC(=O)CCC(=O)OC1(C)C(=O)C2=CN(Cc3ccco3)C(c3ccc(OC)cc3)=CC2=C(Br)C1=O (stereo unspecified),1.66

row,SMILES,inhibition [%]
1,O=C(Nc1ccncc1)c1sc2ccccc2c1Cl,2.92
2,O=C(Nc1nccs1)c1cnccn1,-1.5
3,Cc1cnc(NC(=O)c2sc3ccccc3c2Cl)s1,3.19
4,CCCc1cc(C(=O)Nc2nnc(C)s2)cs1,1.88
5,O=C(COC(=O)c1ccccn1)Nc1nccs1,-5.49
6,CCC(=O)Nc1cccc(C(=O)Nc2nccs2)c1,2.64
7,Cc1onc(-c2c(F)cccc2Cl)c1C(=O)Nc1nccs1,6.17
8,COC(=O)c1nc(N)sc1-c1ccc(OC)cc1,-1.47
9,CCCS(=O)(=O)N1CCN(Cc2ccc([N+](=O)[O-])cc2)CC1,5.19
10,COc1ccc(CNC(=O)COC(=O)c2ccc(Br)cc2)cc1,5.06
11,CN(C)NC(=O)C(NC(=O)c1ccccc1)C12CC3CC(CC(C3)C1)C2 (stereo unspecified),-4.07
12,CCn1c(=O)c(C(=O)CN2CCCc3ccccc32)c(N)n(Cc2ccccc2)c1=O,-5.75
13,COc1ccc(-c2nnc3n2C(C)(C)Cc2cc(OC)c(OC)cc2-3)cc1,3.77
14,COC(=O)[C@@H](NC(=O)Nc1ccc(OC)cc1)C(C)C,2.16
15,COc1ccc(NS(=O)(=O)c2ccc(O)c(C(=O)OCC(=O)NC(C)C3CC4CCC3C4)c2)cc1 (stereo unspecified),-0.76
16,CCc1ccc(NC(=O)c2ccccc2Br)cc1,6.96
17,CC(SC1CCCC1)C(=O)NC(C)(C#N)C(C)C (stereo unspecified),-2.88
18,CC(C)(C)NC(=O)C1CCC(CNc2c(N3CCCCC3)c(=O)c2=O)CC1 (stereo unspecified),-2.67
19,CCOc1ccc(NC(=O)CN2CCN(CC(=O)Nc3ccc(F)cc3)CC2)cc1,9.61
20,CCOc1ccc(NC(=O)CN2CCN(CC(=O)Nc3ccc(F)c(F)c3)CC2)cc1,10.7
21,COc1ccc(NC(=O)CN2CCN(C3c4ccccc4-c4ccccc43)CC2)cc1,18.1
22,COc1ccc(NC(=O)CN2CCN(C3c4ccccc4-c4ccccc43)CC2)c(OC)c1,28.6
23,COc1ccc(C(=O)N[C@H](C(=O)OCc2cc(=O)oc3cc(C)ccc23)C(C)C)cc1,9.93
24,Cc1cccc(C)c1OCCCCn1cnc2ccccc2c1=O,-6.94
25,CCOC(=O)N1CCN(C(=O)CCCn2c(=O)[nH]c3ccccc3c2=O)CC1,1.26
26,COC(=O)C1=C(C)NC(C)=C(C(=O)OC)C1C1CC=CCC1 (stereo unspecified),5.42

row,SMILES,inhibition [%]
1,Cc1cccn2cc(-c3cccc(NC(=O)c4cccs4)c3)nc12,2.98
2,COc1ccc(-c2cc(C(=O)OC3CCOC3=O)c3ccccc3n2)cc1OC (stereo unspecified),-3.98
3,CCOC(=O)N1CCN(C(=O)CSc2ccc(-c3ccccc3OC)nn2)CC1,3.28
4,COC(=O)c1ccc(Cl)c(S(=O)(=O)N2CCCC2)c1,4.58
5,C=C(C)C1Cc2c(C)nn(-c3ccccc3)c2C1 (stereo unspecified),3.68
6,C=C(C)C1Cc2c(C)nn(-c3cccc4ccccc34)c2C1 (stereo unspecified),13.7
7,COc1ccccc1CCc1nnc(CCC(=O)NC(C)Cc2cccnc2)o1 (stereo unspecified),4.51
8,COc1ccccc1Nc1nnc(SCC(=O)N2CCCC2)s1,-3.72
9,O=C(CCC1CCCCC1)NNC(=O)NC12CC3CC(CC(C3)C1)C2,-2.75
10,OC(CNCC1CCCO1)Cn1c2ccc(Br)cc2c2cc(Br)ccc21 (stereo unspecified),43.1
11,OC(CNCc1ccco1)Cn1c2ccccc2c2ccccc21 (stereo unspecified),0.42
12,O=C(CCc1nnc(Cc2c[nH]c3ccccc23)o1)NC1CCCC1,-6.46
13,CN(C)S(=O)(=O)c1ccc(NC(=O)CSc2nnnn2C)cc1,2.23
14,Cc1ccc(S(=O)(=O)NC(=O)Nc2cc(C(C)(C)C)on2)cc1,-7.06
15,Cc1ccc2cc(CCNC(=O)c3cccc([N+](=O)[O-])c3)c(=O)[nH]c2c1,2
16,CCc1nnc(NC(=O)c2ccc3ncsc3c2)s1,-18.6
17,COc1ccc(CCNC(=O)C2=COCCO2)cc1,0.72
18,Cc1ccnc2nc(C(=O)Nc3nnc(-c4ccc(Cl)cc4)o3)nn12,-1.12
19,COc1ccc2nc(NC(=O)c3ccc4ncsc4c3)sc2c1,8.2
20,COc1ccc(OC)c2sc(NC(=O)C3=COCCO3)nc12,6.97
21,COc1ccc(C)c2sc(NC(=O)C3=COCCO3)nc12,5.95
22,O=C(COc1ccc(Cl)cc1Cl)Nc1nnc(C2=COCCO2)o1,1.29
23,COc1ccc(-c2csc(NC(=O)COC(=O)C3=COCCO3)n2)cc1,4.53
